# Experimental data published in PubChem BioAssay (NCATS).
# Records with an inconclusive call do not appear. Entries that show only a call come without a potency. Activity calls are given as the source filed them. The call rests on the fitted dose curve; in most records, active means well fitted cell-killing curve with a large enough effect; inconclusive means small, poorly fitted or top-dose-only effect; inactive means no such curve, though single readings can be large or run the other way.
# Assay: qHTS of pediatric cancer cell lines to identify multiple opportunities for drug repurposing: Primary screen for LAN-5 cells (AID 1347100)
# Settings: LAN-5 neuroblastoma viability, CellTiter-Glo luminescence, 48 h; series mostly up to 46 µM
# Text: Drug repurposing or repositioning has been offered as a strategy for drug development in oncology programs. This approach has special potential for childhood cancers and other rare or orphan diseases, where the expected return on new drug development has been a disincentive to pharmaceuticals.
# In this project we exploit the poly-pharmacology of drugs to discover new indications via phenotypic screening of a panel of 19 well-characterized cell lines derived from solid tumors seen in children and adolescents. The goal is to identify approved drugs with previously unrecognized anticancer properties that has the potential to reveal new mechanisms and biological processes involved in carcinogenesis or drug resistance. We employed a titration-based paradigm (quantitative high-throughput screening or qHTS), where all compounds were tested at multiple concentrations for their effect on cell viability. Concentration-response curves (CRCs) were derived directly from the primary screen, and both potency and efficacy values were used to identify compounds with robust bioactivity profiles. We screened the NIH Chemical Genomics Center (NCGC) Pharmaceutical Collection (NPC) and Mechanism Interrogation Plate (MIPE) small molecule collections of approved and investigational compounds against these cell lines; and measured metabolically active cells after 48 hours of compound treatment as a proxy for cell viability.
# Assay Submitter: Nathalia J. Martinez, National Center for Advancing Translational Sciences, National Institutes of Health, Rockville, MD, USA; email: natalia.martinez@nih.gov
# [1] Shen, M et al. Quantitative high-throughput phenotypic screening of pediatric cancer cell lines identifies multiple opportunities for drug repurposing. Oncotarget 2017 Dec 19;9(4):4758-4772. PMID 29435139.
# The cells were obtained from University of North Carolina (UNC), Pediatric Preclinical Testing Program (PPT), and Coriell Institute (CI).
# qHTS cell viability assay:
# Cells were assayed in growth media at a density of 500-1,000 cells/well. Five microliters of cells were dispensed into 1,536-well, white, solid-bottom, TC-treated plates (Greiner Bio One) using a multidrop dispenser and incubated at 37 degrees C, 5% CO2, under a humidified atmosphere for 5 hours. Twenty-three nanoliters of compounds and controls (neutral control DMSO or positive control bortezomib at final concentration of 2.3 µM) were subsequently transferred by Kalypsys pintool. For primary screens, the MIPE collection was tested at 11-point dilutions (final concentrations range from 0.78 nM to 46 µM) and the NPC collection at 8-point dilutions (final concentrations range from 0.59 nM to 46 µM). Compounds tested in follow-up screens were assayed at 11-point dilutions. Cells were incubated for 48 hours, followed by addition of 3 µL of CellTiter-Glo (Promega). After a 15 min incubation at room temperature, samples were analyzed for luminescence intensity using a ViewLux High-throughput CCD imager equipped with clear filters.
# Potency means the concentration at half of the fitted maximal effect.
row,SMILES,Potency
1,COc1ccc(C(=O)c2ccccc2O)c(O)c1,inactive
2,CN1CCN(C2=Nc3cc(F)ccc3Cc3ccccc32)CC1,inactive
3,O=C(O)P(=O)(O)O,inactive
4,O=C1c2cccc3c2[C@H](CCC3)CN1[C@@H]1CN2CCC1CC2,inactive
5,CCCCCN=C(N)N/N=C/c1c[nH]c2ccc(OC)cc12,26.6 µM (active)
6,COc1cc(C(=O)N2CCCCCCC2)cc(OC)c1OC,inactive
7,CC(C)[C@@H]1CC[C@@H](C)CC1=O,inactive
8,CC(O)Cn1cnc2c1c(=O)n(C)c(=O)n2C (stereo not given),inactive
9,C[N+]1(CC2COC(c3ccccc3)(C3CCCCC3)O2)CCCCC1 (stereo not given),inactive
10,CN1CCN(c2cc3c(cc2F)c(=O)c(C(=O)O)cn3-c2ccc(F)cc2)CC1,inactive
11,COc1ccc2c(c1)c1c3n2CCN(C)C3=NCC1,inactive
12,COc1cc(NS(=O)(=O)c2ccc(N)cc2)ncn1,inactive
13,NS(=O)(=O)c1cc(C(=O)O)cc(N2CCCC2)c1Oc1ccccc1,inactive
14,CC1(COc2ccc(CC3SC(=O)NC3=O)cc2)CCCCC1 (stereo not given),inactive
15,CC(CNC1CCCCC1)OC(=O)c1ccccc1 (stereo not given),inactive
16,CCCCCCCCOc1ccc(C(=O)c2ccccc2)c(O)c1,inactive
17,Cc1ccc(-c2ncc(Cl)cc2-c2ccc(S(C)(=O)=O)cc2)cn1,inactive
18,C[N+]1(C)CCC(=C(c2ccccc2)c2ccccc2)CC1,inactive
19,NS(=O)(=O)c1cc2c(cc1Cl)NC(CC1CCCC1)NS2(=O)=O (stereo not given),inactive
20,O=[N+]([O-])c1cccc(S(=O)(=O)NCCNS(=O)(=O)c2cccc([N+](=O)[O-])c2)c1,inactive

row,SMILES,Potency
1,C#C[C@]1(O)CC[C@H]2[C@@H]3CCC4=CC(=O)CC[C@@H]4[C@H]3CC[C@@]21CC,inactive
2,O=C1OC(CN2CCOCC2)CN1/N=C/c1ccc([N+](=O)[O-])o1 (stereo not given),inactive
3,CCCCC(CC)COC(=O)c1ccc(N(C)C)cc1 (stereo not given),inactive
4,Cl/C(=C\n1cncn1)c1ccc(Cl)cc1Cl,inactive
5,CC(C)[N+](C)(C)CC(O)COc1cccc2ccccc12 (stereo not given),inactive
6,Nc1nc(N)c(-c2ccccc2)s1,inactive
7,c1ccc(CC2=NCCN2)cc1,inactive
8,CCN(CC)CCNC(=O)COc1ccc(OC)cc1,inactive
9,O=C(Nc1ccc([N+](=O)[O-])cc1)Nc1ccc([N+](=O)[O-])cc1,inactive
10,Cc1ccc(O)c([C@H](CCN(C(C)C)C(C)C)c2ccccc2)c1,inactive
11,CN(CCCN1c2ccccc2CCc2ccccc21)CC(=O)c1ccc(Cl)cc1,inactive
12,OC[C@H]1O[C@@H]2O[C@H]3[C@H](O)[C@@H](O)[C@@H](O[C@H]4[C@H](O)[C@@H](O)[C@@H](O[C@H]5[C@H](O)[C@@H](O)[C@@H](O[C@H]6[C@H](O)[C@@H](O)[C@@H](O[C@H]7[C@H](O)[C@@H](O)[C@@H](O[C@H]8[C@H](O)[C@@H](O)[C@@H](O[C@H]1[C@H](O)[C@H]2O)O[C@@H]8CO)O[C@@H]7CO)O[C@@H]6CO)O[C@@H]5CO)O[C@@H]4CO)O[C@@H]3CO,inactive
13,CCCCCCCCCCCCCC(=O)OC(C)C,inactive
14,CCCN(CCC)S(=O)(=O)c1ccc(C(=O)O)cc1,inactive
15,COC(=O)C(c1ccccc1Cl)N1CCc2sccc2C1 (stereo not given),inactive
16,O=C(c1ccc(F)cc1)C1CCN(CCn2c(=S)[nH]c3ccccc3c2=O)CC1,inactive
17,NC1CCN(c2nc3c(cc2F)c(=O)c(C(=O)O)cn3-c2ccc(F)cc2F)C1 (stereo not given),inactive
18,COc1cc([C@H]2Oc3cc([C@H]4Oc5cc(O)cc(O)c5C(=O)[C@@H]4O)ccc3O[C@@H]2CO)ccc1O,inactive
19,CC(=O)Nc1ncc([N+](=O)[O-])s1,inactive
20,NC(=O)C1(N2CCCCC2)CCN(CCCC(=O)c2ccc(F)cc2)CC1,inactive
